Here are results for 107 sequences from PubChem BioAssay AID1347426 (Functional Genomics Laboratory (NCATS/FGL), 2020).

About 1,400 (4.5%) of roughly 31,000 sequences were called active. Many of the other results were omitted from the sample, so actives are more common in it than they were. Values without a mark were called inactive.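 Rule for the calls: active = median seed-adjusted z-score above 1 or below -1; inactive = the rest.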

This experiment is described as follows: Novel Modifiers of Survival Motor Neuron (SMN) Protein: Gene Identification via Genome-wide siRNA Screen.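 Note: luminescence tracks full-length SMN protein made from the SMN2 reporter.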 As to conditions: HEK293T SMN2-luciferase reporter, siRNA knockdown, 72 h; actives lie on both sides. Put shortly: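 HEK293T cells stably expressing an SMN2 splicing/cDNA-luciferase reporter were reverse-transfected with a druggable-genome siRNA library and read by luminescence at 72 hours; hits defined by MAD score above 1.0 or below -1.0.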
Take GAUCUGAGCUUGUACAGAATT against PSMC2: the median seed-adjusted z-score is -1.96 (active).

For the sequence GAUAAAAACAGUCCUUUCUTT against FXYD3, the median seed-adjusted z-score was 0.254. As to CGGUCAUUUCGUCGAGAUATT against HSF5, the median seed-adjusted z-score is 0.369. In the case of CCAGGACUUUGUUACUGCATT against TIGD6 it was -0.443. For the sequence GGAUUCAACUUUACAAGAATT against BTD, the median seed-adjusted z-score was -0.165. As to CCAGCAUCCCUAGCUCAGATT against SYVN1, the median seed-adjusted z-score is -1.41 (active). GCAUCCCUACGGUUGUUGATT against EIF2B4: the median seed-adjusted z-score was 0. Regarding CUUCCUAGGUUACAAGUAATT against FAM84B, the median seed-adjusted z-score was -0.431. For UCAAUGCCUCCUUAAUUUUTT against ZNF321, the median seed-adjusted z-score was -0.642. For the sequence GGCUUCUUCUAUUCAAUUUTT against BCL6B, the median seed-adjusted z-score is 0. On to GCAUGUAUCUGCUUGAUAUTT against ODC1, for which the median seed-adjusted z-score was -1.64 (active).

Take GGUUGGAUGCUAUAUACCATT against ROS1: the median seed-adjusted z-score was -0.0561. As to CACAGUGUUUGAGAACUAUTT against RHOA, the median seed-adjusted z-score was -0.219. In the case of CCCUUGUAGUGAAACGGAATT against CYP4F8, the median seed-adjusted z-score is 0.756.

Regarding GAAACGAACUGGGCAGUAUTT against FGF2, the median seed-adjusted z-score is 0.0208. The result for GGACUUGCUCGGCUCUAUATT against CRKRS reads -1.16 (active); that for GAGACUCUGUGGACGUAAATT against ZNF101, 0.336. With GCAACAUCGUGUUCUUGAATT against GAL3ST1, the median seed-adjusted z-score is 0.263.

As for CACUUGAUCUCUUAACCAUTT against 10-Sep, the median seed-adjusted z-score was 0.571.

CCUUCAUCCGGAAAUUAAATT against ZIM3: the median seed-adjusted z-score is -0.02. As for CAAGCUUGUUAACAUCAAATT against NPVF, the median seed-adjusted z-score was 0.588. For the sequence CUAUGUCGUUGAAAACCAUTT against KCNE1, the median seed-adjusted z-score was -0.347.

For the sequence GGAUGUAUGACAUCUGUAATT against STC1, the median seed-adjusted z-score is -1.36 (active). For the sequence GCCUAUUAUGGACAACAAUTT against IKZF2, the median seed-adjusted z-score is 0.514. Consider CAUAGAUUCUGUACGGCAATT against MPP5, for which the median seed-adjusted z-score is 0.429. Turning to GAGCGACUUUGAUCACCAUTT against PANK2, the median seed-adjusted z-score was 0.121.

CAGGAUCUACGAUAAGGUATT against ACSL5: the median seed-adjusted z-score was 0.109. The result for ACUACUUCCUGAACCGGGATT against CD2BP2 reads -0.455; that for GAUUUGGUUUCGUAACUUUTT against A2BP1, 1.17 (active); that for GAUUUAUGCUAGCUCUAAATT against CFL2, -0.148. Regarding AGAACAACGUGAAGGCACATT against TNPO2, the median seed-adjusted z-score was 0.0785. On to GAAGAUUGCUAAUGACAAUTT against GOT1, for which the median seed-adjusted z-score is 0.0103. For CUUCUGAACUCGGUCCUCATT against SLC5A5, the median seed-adjusted z-score was 1.01 (active). Consider GCAGCUUCAUAACCGAAGATT against PARP1, for which the median seed-adjusted z-score was -0.0913. Regarding GACCAGCAAUGCCUACGUATT against FLRT1, the median seed-adjusted z-score is -0.00451. AGGAGAUCGUCGACCUGGUTT against TUBA3C: the median seed-adjusted z-score was -0.0806. Regarding CUACCGAUGCUGAAAGACATT against PGM3, the median seed-adjusted z-score is -0.527.

As to GAUGUACCUUGAUACAGUATT against IDH3A, the median seed-adjusted z-score was 0.137. Turning to GGACUUUGCUGCCUAAAUUTT against PIP5K1A, the median seed-adjusted z-score is 0.0924.

On to CCAUGGGAAUCCAAUCUGUTT against PTTG1, for which the median seed-adjusted z-score was -0.459. As for CAUACGGACUGUACCUUUATT against PSMC5, the median seed-adjusted z-score is -1.06 (active). As for GCUUAAUGGUGUCCCGUAATT against PCCA, the median seed-adjusted z-score is 0. Turning to ACUUCAACAUGACCAAAAATT against PPARD, the median seed-adjusted z-score was 0.0283. For the sequence UGAGAGCUCUAGAUAUGAATT against ZNF768, the median seed-adjusted z-score is 0.169. In the case of GGCUUAACAUUGAACGAAUTT against CRY2 it was 0.0209; in that of CAUGAUACAGGGAAUAAAATT against ZNF619, -0.536. In the case of GGAAUAUAAUAAGCGAAGATT against TAOK1, the median seed-adjusted z-score is -0.0533. For CCCUCACUAUCACGGUUAATT against ATP6V1B2, the median seed-adjusted z-score is 0.24. In the case of CAGUCCCUCUAUCACAUAUTT against ERH it was -1.25 (active); in that of GGAGGUCUCAAGUUCAACATT against LENG8, -0.00539; in that of CUCACAACAAAUUACUUAATT against CYP2C9, 0.246.

With CCAGAAAGCUUCAUCCACATT against MC1R, the median seed-adjusted z-score is -0.64.

As to CAGUGUGGAUACUAAUAAATT against PMVK, the median seed-adjusted z-score is 0.269. The result for AGUCCUCGGUGAUGCGUGATT against LMNB2 reads -0.15.

Consider CAACCAAAGUCGAAUAUGATT against PLK1, for which the median seed-adjusted z-score is -2.57 (active). For the sequence AACCUAUAAUGAGGAUGUATT against ZNRF2, the median seed-adjusted z-score is 0. Take GGAUGUCGGCAACACGGAATT against MYBPC3: the median seed-adjusted z-score was 0.304. As to GAGUCAAAUUUGUGAAGAATT against GLO1, the median seed-adjusted z-score is -0.0827. With GGCUAGCUGAUAUCAGUUUTT against DDX31, the median seed-adjusted z-score is 0.0144. Turning to GGAUGCAGAACGACGUGAATT against SLC25A10, the median seed-adjusted z-score was -0.571. In the case of CUCUGAGUAUGUGACCGAATT against XPNPEP1 it was -1.5 (active); in that of GUAUUGCCUUUGUCAAGAATT against SNX19, 0.67. In the case of GAGCUGAAGUCCUUAGAUATT against EIF2B3 it was -0.271; in that of GGUCUGAAACUCUACUAUATT against SHPRH, 0.169.

With CCUGAAAUCAUAGAGUUAATT against KCNMA1, the median seed-adjusted z-score was 0. In the case of GAAUGUCCCUUUAACUGCATT against NFXL1 it was 0.118; in that of CCCAGACAAAUUACCUAUATT against CAD, 2.37 (active).

In the case of CCAAUUCUACAAAAGCAAATT against SRD5A3, the median seed-adjusted z-score was -0.165. For CCAAGAAGAUCAGCACCUUTT against GPR26, the median seed-adjusted z-score is -1.33 (active). As for CGAUCGCAAGUACCACGAATT against ATP8B1, the median seed-adjusted z-score was 0.357. For CCAUGUGAUUAUGUACUCATT against ELOVL4, the median seed-adjusted z-score was 0.166. With GGAGUUGAAGGCCUACAAATT against APOE, the median seed-adjusted z-score was 0.0321. The result for CUGUAUGGGUGGUCAAUCATT against ABCA1 reads -1.27 (active); that for ACUAACAUCCCAGACUUUATT against VWA1, 0.289; that for CCAACGAUCUGGACCGUGUTT against MED16, -0.6. In the case of GCUUCACCAUCGAAUCCAATT against FLT4 it was -0.861. On to CGUUAUUGCCUGUUUGGAATT against GUCY1A2, for which the median seed-adjusted z-score was -0.186. As for ACGGCAAGGUGUUCGAUGUTT against PGRMC1, the median seed-adjusted z-score was 0.124. As for CACCUACUCUGACAACCAATT against HSPA1L, the median seed-adjusted z-score was -1.27 (active). The result for CCCGGAUACUUCUGAAGAATT against HNRPDL reads -0.68; that for CCUCAUUUGUCUACACCAUTT against RAD51L1, 0; that for GGAAUUCCAGUAACGAUGATT against RNF149, -0.17. Regarding GCACGAAUGAGGACGAUGATT against SPRY4, the median seed-adjusted z-score is -1.23 (active).

Regarding GCUCCACAGCAUAUGCUCATT against NFIL3, the median seed-adjusted z-score is 0.4. With GCCUCACGUUUGUCAGUAUTT against WNK3, the median seed-adjusted z-score was -0.466.

Consider CAAUGGAACUUUAGAUUAUTT against PCDHA11, for which the median seed-adjusted z-score is 0.582. CAGUGGAUCUAUAUGAACATT against KIT: the median seed-adjusted z-score was -0.686. As for GGAGUUGAUUUUAUGAUUATT against RAB30, the median seed-adjusted z-score is 0.395. With AGAUCUCCAUGGUCAGGAUTT against ACCN4, the median seed-adjusted z-score was -0.512. The result for GCUGUACACCGGCAUCGUATT against SLC5A5 reads 1.01 (active). Regarding GAUUGUCUCUUUAGUGGAATT against TGDS, the median seed-adjusted z-score was -0.196. For the sequence CAUCAUUACCAGAGCUACATT against RLN1, the median seed-adjusted z-score is 0.0637. In the case of GCAUGUAAGAAUCCACAAUTT against ZNF187 it was 0.419; in that of GCUGUGAGAUUUACUCUGATT against ALAS1, -1.15 (active); in that of GGAAAGACAUGUAAGAGCATT against BMP8B, 0.

For GGCUUAGGAUGGAGACCUATT against TGDS, the median seed-adjusted z-score was -0.196. In the case of GGAUGUAAGCCUGACCAUATT against ZNF784, the median seed-adjusted z-score was 0.291. Regarding GAAUGUAACUUCACAACCATT against ZHX2, the median seed-adjusted z-score is 0.0708. For CUACUUCCGCAACCAGCUATT against UNC119, the median seed-adjusted z-score is 0.171. Regarding GCACCUCUCUGCUAACUGUTT against PGC, the median seed-adjusted z-score is 0.884. In the case of GCUCUUAUGCGACAGUUUATT against PFTK2 it was -1.16 (active). In the case of CGCAGUAUGUGGACUAUGATT against NID2, the median seed-adjusted z-score is 0.283. The result for GAGUUAAGUGAUAAGUAUATT against ZNF639 reads 0.182. For CGCUCAUGGACUUCGCCUATT against ZBTB7A, the median seed-adjusted z-score was -0.344. Consider GGAACUUACUACAACUCCATT against TMPRSS6, for which the median seed-adjusted z-score was 1.29 (active). The result for GAGAUGCUGUGAGUAGGUATT against TTC9C reads -0.571; that for GGAACUACGUCCACACCCATT against GHRHR, 0.
